# Screening results deposited in PubChem by National Center for Advancing Translational Sciences (NCATS).
# HEK293 tox = kills HEK 293 cells; actives 6.6% (n = 94,000); AID 1345083; HEK 293 viability, ATP luminescence (CellTiter-Glo), 48-72 h; Potency, µM (highest dose often 115 µM), for the others: top-dose activity change, negative = cytotoxicity, actives largely listed as inhibitors; note: nearly all actives have a fitted effect of over 60% in size
#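 HEK 293 seeded at 250 cells/well receive compound via pintool. After 48 or 72 hr at 37 degree Celsius, 5% CO2 and 95% humidity, CellTiter-Glo is dispensed and luminescence read following 10 min at room temperature.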
# Luciferase inh = Photinus pyralis luciferase inhibition; purified P. pyralis luciferase, luminescence, biochemical; Potency, µM (series often up to 115 µM), hits mostly inhibitors; actives 2.5% (n = 76,000); note: nearly all actives have a fitted effect of over 65% in size
#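 Luminescence read by CCD imaging after purified firefly luciferase (10nM final) was added to substrate buffer holding 10uM D-luciferin and 10uM ATP, pH 7.5, pre-dosed with compound.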
# NIH3T3 tox = kills NIH 3T3 cells; NIH 3T3 viability, CellTiter-Glo ATP luminescence, 48-72 h; AID 1345082; actives 4.3% (n = 94,000); Potency, µM (series often up to 96.7 µM), for inactives: top-dose activity change, negative = cytotoxicity, actives largely listed as inhibitors; note: nearly all actives have a fitted effect of over 55% in size
#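 Mouse fibroblast NIH 3T3 cells, 400 per well, received compound via pintool and were incubated for 48 or 72 hr prior to CellTiter-Glo ATP luminescence measurement.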
# GPT2 inhibitor = inhibitors of human GPT2 alanine aminotransferase; Q8TD30; Recombinant GPT2, coupled pyruvate oxidase/HRP Amplex Red fluorescence; Potency, µM (doses to about 57.7 µM), without a hit: at the highest dose activity change, negative = inhibition, hits mostly inhibitors; actives 0.25% (n = 100,000); note: nearly all actives have a fitted effect of over 60% in size
# Target sequence (Q8TD30 whole entry, looked up): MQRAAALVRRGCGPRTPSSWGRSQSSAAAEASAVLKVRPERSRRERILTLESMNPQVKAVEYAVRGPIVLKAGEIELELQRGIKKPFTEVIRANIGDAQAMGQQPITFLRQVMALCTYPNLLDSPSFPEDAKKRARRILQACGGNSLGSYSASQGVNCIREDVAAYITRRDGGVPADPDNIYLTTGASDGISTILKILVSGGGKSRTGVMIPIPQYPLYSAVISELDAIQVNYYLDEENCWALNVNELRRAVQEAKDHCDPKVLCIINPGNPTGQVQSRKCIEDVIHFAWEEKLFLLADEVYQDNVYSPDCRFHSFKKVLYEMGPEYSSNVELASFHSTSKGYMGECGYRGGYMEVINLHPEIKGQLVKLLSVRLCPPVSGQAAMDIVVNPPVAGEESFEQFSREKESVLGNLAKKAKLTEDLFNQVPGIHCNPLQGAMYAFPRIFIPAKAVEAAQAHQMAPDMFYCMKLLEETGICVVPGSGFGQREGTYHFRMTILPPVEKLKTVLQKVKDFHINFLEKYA
#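 GPT2 10ng/uL, a-KG 250uM, L-Ala 2mM, HEPES pH7.5 + 0.0001% Tween; 30 min RT. Then Amplex mix (PO/HRP/ThPP), 30 min RT dark, fluorescence. AOA 50uM used as positive control.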
# hNpr1 antagonist = antagonists of human natriuretic peptide receptor Npr1; P16066; HEK293 hNpr1 GloSensor cGMP, ANP-stimulated luminescence; Potency, µM (series often up to 46.3 µM), inactives show top-dose activity change, negative = inhibition, actives largely listed as inhibitors; actives 1.6% (n = 76,000); AID 1347048; calls by dose curve; note: nearly all actives have a fitted effect of over 60% in size
#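 Compound pre-incubated 30 min at room temperature on GloSensor-loaded HEK293 cells stably carrying hNpr1 and the pGS-40F cGMP biosensor. Stimulation uses hNppA at 0.1 nM final; luminescence is taken at baseline and 20 min post-agonist.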
# Numbers without * were called inactive; i = inactive; ? = inconclusive; nt = not tested or not shown; [ ] = remark or other dose. Rows were chosen to be rich in hits. Some 10% of all compounds tested hit in one or more screens of this group. Unless noted, calls come from the whole dose curve; as a rule, active = well fitted curve in the direction sought with a large enough effect; inconclusive = small, poorly fitted or top-dose-only effect, or another doubt; inactive = no such curve, though single readings can be large; an effect the other way counts as inactive or inconclusive. % is set by controls: 0 for no effect and ±100 for the full control effect; potency is the fitted concentration of half-maximal effect.
SMILES,HEK293 tox,Luciferase inh,NIH3T3 tox,GPT2 inhibitor,hNpr1 antagonist
Cc1ccc(-c2cccc(CN)c2)cc1Cl,?,nt,28µM*,-1%[88.5 µM],nt
CC1=CC(=O)CC(C)(C)C1CCC(C)O[C@@H]1O[C@H](CO[C@@H]2OC[C@@H](O)[C@H](O)[C@H]2O)[C@@H](O)[C@H](O)[C@H]1O (stereo partly drawn),nt,nt,nt,i,nt
O=C(NCC1CCNC1)C1CCN(c2nc(-c3ccccc3)nc3c2CCC3)CC1 (stereo not drawn),?,i,79µM*,?,1%
N[C@H]1CCN2C(=O)c3cc(-c4ccc(Cl)cc4)ccc3NC(=O)[C@@H]2C1,40µM*,i,32µM*,i,0%[70.6 µM]
COCCN1CCN(C[C@@H]2C=C(C)[C@H](Cc3nnc(-c4cccnc4)o3)C[C@H]2C(C)C)CC1,?,i,?,?,-4%
O=C(c1cc2cc(F)ccc2[nH]1)N1CCCC(CO)(Cc2cccc(Cl)c2)C1 (stereo not drawn),79µM*,?,?,?,-19%
O=C(c1nc(-c2ccccc2)c2ccccn12)N1CCOCC1,89µM*,i,?,i,-12%[70.6 µM]
c1cnc2nc(-c3c[nH]c4ncccc34)[nH]c2c1,?,89µM*,?,-58%[88.5 µM],12%[70.6 µM]
COCCNC(=O)C1CCCN1C(=O)c1cccc(-c2ccccn2)c1 (stereo not drawn),-3%,nt,-17%,2%,nt
Clc1cccc(CN2CC[C@H](c3nc4ccccc4o3)C2)c1,?,i,-20%[174 µM],i,-7%[70.6 µM]
O=C(NCc1nc(-c2cccc(F)c2)c(-c2ccccn2)[nH]1)N1CCCC1,50µM*,i,?,-7%,5%
COCCN1CC2(CCOC2)N(C2CCN(C(=O)Cc3ccccc3F)CC2)C1=O (stereo not drawn),5%,nt,-27%,i,nt
COCCC(=O)N1CCC(Oc2nccnc2N2CCc3ccccc32)C1 (stereo not drawn),?,?,2%,i,-7%
C=CCNc1ncnc2c1CCN(C(=O)c1ccccc1OCC)CC2,-17%,i,-4%,2%,-4%
CC(=O)N1CCN(C(=O)c2nc3sccn3c2-c2cccnc2)CC1,4%,nt,-11%,i,nt
Cn1c(=O)c2c(ncn2CC(=O)N2CCC(CCOc3ccc(F)cc3)C2)n(C)c1=O (stereo not drawn),89µM*,i,-24%,i,-30%
CC(=O)NC1(C)CCCN(Cc2cc(-c3cccc(N(C)C)c3)cs2)C1 (stereo not drawn),63µM*,71µM*,?,i,-1%[70.6 µM]
O=C1Nc2ccc(-c3cccc(C(F)(F)F)c3)cc2C(=O)N2CCN(C(=O)c3cccc(F)c3)C[C@H]12,32µM*,?,?,-4%,-4%
O=C(Nc1cccc(F)c1)c1cnc2c(c1)N(C(=O)CCc1ccccc1)CCC2,?,i,-20%[138 µM],-14%[88.5 µM],-17%[70.6 µM]
CC1=C[C@@H](CNCc2ccccc2F)[C@H](C(C)C)C[C@H]1Cc1nc2c(C)cccc2[nH]1,25µM*,i,28µM*,2%[88.5 µM],?
CSCCNC(=O)c1nc2cccnc2n(Cc2ccccc2)c1=O,-23%[172 µM],nt,-24%[138 µM],2%[88.5 µM],nt
COCCC(=O)N1CCC2(CC1)C(OC)CN2c1cccc(F)c1 (stereo not drawn),4%,i,2%,i,1%
Cc1ccc2cc(CCC(=O)N3CCOCC3)c(=O)[nH]c2c1,-4%,32µM*,3%,i,-15%
Cc1ccc(C(=O)N2CCN(C(=O)c3nc4cccnc4n(Cc4ccccc4)c3=O)CC2)cc1,-5%,nt,-29%,i,nt
CCCN1C(=O)CCc2cc(NC(=O)c3ccc(C)cc3)ccc21,?,32µM*,?,-9%,-14%
SMILES,HEK293 tox,Luciferase inh,NIH3T3 tox,GPT2 inhibitor,hNpr1 antagonist
COCCNC(=O)c1nc(-c2c(C)cccc2C)c2ccccn12,35µM*,i,?,-5%[88.5 µM],-1%[70.6 µM]
O=C(Cc1cccc(Cl)c1)N1CCN(c2nccc(Nc3ccccc3Cl)n2)CC1,35µM*,nt,14µM*,i,nt
COc1cc(NC(=O)c2ccc3c(c2)N(C)C2CCCCCN2C3=O)cc(OC)c1OC (stereo not drawn),40µM*,i,35µM*,i,-20%
COc1ccccc1-c1cccc(CN2CCC(N[S+](=O)([O-])c3cccc(C(F)(F)F)c3)CC2)c1,?,nt,13µM*,nt,nt
O=C([C@@H]1C[C@H](Oc2ccccc2)CN1C(=O)c1ccsc1)N1CCOCC1,0%,i,i,-8%,7%
CN1CC(=O)N(C2CCCNCC2)Cc2c1ncnc2N1CCN(c2ccccn2)CC1 (stereo not drawn),i,nt,i,-6%,nt
Cc1noc(C)c1CC(=O)N1C[C@@H](Oc2ccccc2)C[C@@H]1C(=O)N1CCOCC1,-3%,i,-12%,0%,8%
c1ccc(CN2Cc3[nH]cnc3C[C@H]2c2nc(-c3ccccc3)no2)cc1,71µM*,i,?,?,-17%[70.6 µM]
O=C(NC1CCCCC1)N1Cc2[nH]cnc2C[C@H]1c1nc(-c2ccc(F)c(Cl)c2)no1,-29%,?,?,0%,-19%
NCc1ccccc1-c1cnc2ccccc2c1,?,nt,100µM*,?,nt
CCOc1cc2c(cn1)NCCN(Cc1ccc3[nH]ccc3c1)C2,?,i,-23%[138 µM],4%[88.5 µM],3%[70.6 µM]
CNC(=O)c1cc(C2CC2)nc2c1c(C1CCN(C(=O)COC)CC1)nn2C,i,nt,-5%,nt,nt
O=C(NCc1ccccc1)N1CC(Oc2ccc(-c3nc(-c4ccccc4)no3)cc2)C1,?,2.5µM*,-2%,i,?
O=C(N[C@@H]1CN(Cc2ccccn2)CCC[C@H]1O)c1ccc(OCc2ccccc2)cc1,89µM*,i,?,?,-10%[70.6 µM]
CCNC(=O)N1C[C@@H](F)[C@@H](OCc2nc3ccc(C)cc3[nH]2)C1,1%[172 µM],63µM*,3%[138 µM],-1%[88.5 µM],3%[70.6 µM]
Cc1ccc(NC(=O)N2CCC(CCNC(=O)c3cccc(F)c3)CC2)cc1,-11%,i,-25%,0%,-4%
CC1=C[C@@H](CN2CCN(c3ccccn3)CC2)[C@H](C(C)C)C[C@H]1Cc1nnc(-c2cncn2C)o1,32µM*,i,?,2%,-2%
